Source: PubChem BioAssay (National Center for Advancing Translational Sciences (NCATS))
Shown are actives, neighbours in structure and some others; about 0.62% of the full set was active somewhere.
MBNL1 CUG block – blocks human MBNL1 binding to CUG repeat RNA. Q9NR56. Potency, µM (series often up to 57.5 µM), hits mostly inhibitors. 0.036% of 280,000 active. AID 2675. TR-FRET MBNL1-His/biotin-(CUG)12 binding, 665/545 ratio; active = well fitted inhibition curve with a large enough effect in the signal ratio, with a control signal flat, not every such curve was filed as active; inconclusive = small, poorly fitted or top-dose-only effect, or effect the other way, or a change in a side signal; inactive = no such curve, though single readings can be large or run the other way; the % refers to the signal ratio
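Inhibition of protein-RNA binding appears as loss of TR-FRET between terbium anti-His antibody on MBNL1-His and streptavidin-XL665 on biotin-(CUG)12. Activity is normalized to buffer-only and uninhibited-complex controls.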
ASM inhibitor – blocks human secretory acid sphingomyelinase; P17405; placental ASM, HMU-PC fluorogenic substrate, 60 min; Potency, µM (highest dose often 57.5 µM), most hits filed as inhibitors; 0.006% of 340,000 active; active = well fitted inhibition curve with a large enough effect; inconclusive = small, poorly fitted or top-dose-only effect; inactive = no such curve, though single readings can be large or run the other way
Target sequence (P17405 47-631 limits assumed): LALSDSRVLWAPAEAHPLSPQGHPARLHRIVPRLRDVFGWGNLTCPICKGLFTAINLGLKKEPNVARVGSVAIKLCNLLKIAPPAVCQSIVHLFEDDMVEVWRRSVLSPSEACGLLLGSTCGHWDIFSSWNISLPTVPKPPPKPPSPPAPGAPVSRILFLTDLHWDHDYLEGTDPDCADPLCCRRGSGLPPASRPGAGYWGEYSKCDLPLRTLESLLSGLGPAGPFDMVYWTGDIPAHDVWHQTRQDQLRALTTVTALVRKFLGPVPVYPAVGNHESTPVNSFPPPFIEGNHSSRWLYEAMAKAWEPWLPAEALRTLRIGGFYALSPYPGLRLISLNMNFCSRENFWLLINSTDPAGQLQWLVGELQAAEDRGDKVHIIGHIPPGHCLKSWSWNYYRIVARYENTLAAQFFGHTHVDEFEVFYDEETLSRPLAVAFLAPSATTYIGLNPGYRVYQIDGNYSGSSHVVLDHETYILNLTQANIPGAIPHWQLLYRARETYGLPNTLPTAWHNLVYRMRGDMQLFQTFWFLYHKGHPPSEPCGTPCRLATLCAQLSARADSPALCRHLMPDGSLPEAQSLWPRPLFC
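Human placenta-derived ASM enzyme was preincubated with compound for 10 minutes at room temperature, then given fluorogenic substrate HMU-PC0 (9 uM final) for 60 minutes at 37 °C; a pH 10 stop preceded fluorescence reading at Ex 386/Em 447 nm.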
gsp antag – gsp mutant antagonism; gsp-mutant cells, cAMP HTRF, 30 min; Potency, µM (series often up to 76.9 µM), actives largely listed as inhibitors; 0.4% of 340,000 active; AID 624288; calls by dose curve; cell line not stated here;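 note: intracellular cAMP measured with PDE inhibitor Ro 20-1724 present during compound exposure; nearly all actives have a fitted effect of over 65% in size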
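HTRF cAMP measurement after 30 min RT detection following 30 min, 37C compound treatment alongside […] (added as 300 uM solution) in G418-selected cells seeded at 2000/well and grown 16–24 h.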
Chronic BCR inh – blocks chronic active B-cell receptor signaling; ABC-DLBCL IkBa-CBG/CBR reporter, luminescence ratio, 4 h; Potency, µM (highest dose often 46.1 µM), usual class: inhibitors; 0.05% of 340,000 active; active = well fitted inhibition curve with a large enough effect in the signal ratio, with a control signal flat, not every such curve was filed as active; inconclusive = small, poorly fitted or top-dose-only effect, or effect the other way, or a change in a side signal; the % refers to the signal ratio
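Compounds up to 46 uM were incubated four hours with TMD8 cells whose green CBG68 luciferase is fused to IkappaBalpha; red CBR luminescence normalised the signal, and concentration-effect curves were fitted to fusion, red and ratio data.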
gsp agonist – agonists of gsp mutant (McCune-Albright syndrome) | gsp mutant cells, cAMP HTRF, 30 min | Potency, µM (doses to about 76.9 µM), most hits filed as activators | 0.13% of 340,000 active; active = well fitted activation curve with a large enough effect; inconclusive = small, poorly fitted or top-dose-only effect, or another doubt; inactive = no such curve, though single readings can be large or run the other way; cell line not stated here;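 note: phosphodiesterase inhibitor Ro 20-1724 added with compounds to block cAMP breakdown; nearly all actives have a fitted effect of over 60% in size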
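Cells in DMEM/10% FBS with G418 were pretreated with compounds in DMSO plus […] (300 uM stock) for 30 min at 37C. cAMP was measured by HTRF (cAMP-d2 plus anti-cAMP antibody-K) after 30 min at room temperature.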
Large screens that a line does not name were inactive.

CC(=O)c1cccc(NC(=O)c2ccc(-c3ccccc3[N+](=O)[O-])o2)c1	gsp antag 45µM
CC(=O)N1CCc2cc(S(=O)(=O)NCCC(=O)N3CCc4ccccc4C3)ccc21	gsp antag 40µM
CN(C)S(=O)(=O)Oc1ccsc1C(=O)Nc1ccccc1Cl	gsp antag 28µM
CC(=O)N1CCc2cc(S(=O)(=O)CCC(=O)N3CCc4ccccc4C3)ccc21	none
COc1ccccc1C(=O)Nc1c(C(=O)N2CCN(C)CC2)oc2ccccc12	none
CC1CCN(C(=O)C2CCN(C(=O)c3cc4sccc4n3Cc3ccc(F)cc3)CC2)CC1	gsp antag inconclusive
CC(NC(=O)c1cccc(S(=O)(=O)N2CCN(Cc3ccccc3)CC2)c1)c1ccccc1Cl (stereo not given)	gsp antag active (no result: MBNL1 CUG block, Chronic BCR inh)
CCOCc1c(C(=O)N2CCN(CC(=O)Nc3ccc(F)cc3)CC2)oc2ccccc12	Chronic BCR inh inconclusive (no result: MBNL1 CUG block, ASM inhibitor)
Cc1ccc(OCCC(=O)OCC(=O)c2c(N)n(CC(C)C)c(=O)n(C)c2=O)cc1	none (no result: MBNL1 CUG block)
COc1cccc(C(=O)Nc2sc3c(c2C#N)CCN(C(C)=O)C3)c1	Chronic BCR inh 20µM
CCCn1c(SCC(=O)Nc2ccc(NC(C)=O)cc2)nc2c1c(=O)n(C)c(=O)n2C	gsp agonist 18µM
O=C(c1cc(-c2ccncc2)nc2ccc(Br)cc12)N1CCN(Cc2ccc3c(c2)OCO3)CC1	gsp antag 28µM
COc1ccc(N2CC(NC(=O)/C=C\c3ccc4c(c3)OCO4)CC2=O)cc1 (stereo not given)	none (no result: MBNL1 CUG block, ASM inhibitor, gsp antag, gsp agonist)
CC(C)(C)c1nc(SCC(=O)NNC(=O)c2ccccc2)c2ccccc2n1	none
Cc1cc(/C=C(\C#N)C(=O)Nc2ccccc2)c(C)n1-c1ccc(C(=O)O)cc1	gsp antag inconclusive, Chronic BCR inh inconclusive (no result: MBNL1 CUG block)
Cc1ccc(C)c(N2CCN(C(=O)c3ccc4nsnc4c3)CC2)c1	MBNL1 CUG block inconclusive, gsp agonist inconclusive
CCOC(=O)CSc1ccc2nnc(-c3cccnc3)n2n1	gsp agonist 10µM
COc1ccc(OCC(=O)Nc2ccc(C(=O)Nc3ccccc3C(=O)O)cc2)cc1	gsp antag 40µM, Chronic BCR inh inconclusive
CCc1nc(N2CCN(C(=O)CCCl)CC2)c2c3c(sc2n1)CCCC3	none (no result: MBNL1 CUG block, ASM inhibitor, gsp antag, Chronic BCR inh)
CC(=O)Oc1c(I)cc(I)cc1C(=O)Nc1ccc(Cl)cc1	gsp antag 35µM, Chronic BCR inh inconclusive
Cc1cc(C(=O)CSc2nncs2)c(C)n1-c1c(C)n(C)n(-c2ccccc2)c1=O	none
O=C(/C=C1\NC2(CCCC2)Cc2ccccc21)N1CCOCC1	none
CC(NC(=O)c1cccc(S(=O)(=O)N2CCN(Cc3ccccc3)CC2)c1)c1ccc(Br)cc1 (stereo not given)	none
CCn1c(CN2CCCCC2)nc2cc(S(=O)(=O)N3CCCCC3)ccc21	gsp antag 11µM (no result: MBNL1 CUG block)
COC(=O)c1c(-c2ccco2)csc1NC(=O)C1CC=CCC1C(=O)O (stereo not given)	Chronic BCR inh inconclusive, gsp agonist 32µM
COc1ccc(C)cc1NC(=O)c1cccc(-c2ccc(OC(C)=O)cc2)c1	gsp antag 25µM, Chronic BCR inh inconclusive
CCC(C)n1nccc1NC(=O)C(C)OC(=O)c1cc2ccccc2[nH]1 (stereo not given)	none
O=C(NNC(=O)C1CC(c2cccs2)=NO1)Nc1ccccc1 (stereo not given)	gsp agonist inconclusive
CC(=O)Nc1ccc(NC(=O)c2cc(-c3cc(C)cc(C)c3O)n[nH]2)cc1	ASM inhibitor inconclusive, Chronic BCR inh inconclusive
CCOC(=O)c1c(-c2ccc(F)cc2)csc1NC(=O)C1CC=CCC1C(=O)O (stereo not given)	none
Cc1cccc(CS(=O)(=O)c2ncc(Cl)c(C(=O)Nc3c(C)cccc3C)n2)c1	Chronic BCR inh inconclusive
CC1(C)Cc2c(sc3nc(-c4cccs4)n(N)c(=O)c23)CO1	MBNL1 CUG block inconclusive, gsp antag 32µM
O=C(Nc1nncs1)c1c(F)c(F)c(F)c(F)c1F	gsp antag 40µM
CN1CCN(CC(=O)O)CC1	gsp agonist 20µM
CC(=O)N1CCN=C1SCc1cccc(C)c1	Chronic BCR inh inconclusive, gsp agonist inconclusive
C[C@@H]1CN([C@H](C)CO)C(=O)CCCn2cc(nn2)CO[C@H]1CN(C)S(=O)(=O)c1ccc(-c2ccccc2)cc1	none (no result: MBNL1 CUG block, ASM inhibitor, gsp antag, Chronic BCR inh)
CSc1nc(N)nc(SCC(=O)Nc2cccc(F)c2)c1C#N	MBNL1 CUG block inconclusive, gsp antag 28µM, Chronic BCR inh inconclusive
Cn1cc(C(=O)C(=O)NC2CCCCC2)c2ccccc21	gsp antag 50µM, Chronic BCR inh inconclusive
COc1ccc(CCNC(=O)CC(=O)N/N=C\c2ccc(OCC(N)=O)cc2)cc1OC	none (no result: MBNL1 CUG block, ASM inhibitor, gsp antag, Chronic BCR inh)
NS(=O)(=O)c1cccc(NC(=O)COC(=O)CSCc2ccccc2)c1	none (no result: MBNL1 CUG block)
O=C(CN1C(=O)S/C(=C\c2cc(Cl)c(O)c(Cl)c2)C1=O)Nc1ccccc1	gsp antag 40µM, Chronic BCR inh inconclusive
COc1ccc(/C=N/NC(=O)c2ccccc2O)cc1Cn1cc(Cl)cn1	MBNL1 CUG block inconclusive, ASM inhibitor inconclusive, Chronic BCR inh inconclusive
COc1ccc(Cl)cc1C(=O)Nc1ccc(NC(C)=O)cc1	gsp antag 35µM
Cc1nc(-c2ccccc2)[nH]c(=O)c1Oc1ccc(Cl)cc1Cl	none (no result: MBNL1 CUG block)
Cc1oc2cc3oc(=O)c(CC(=O)N[C@H](C(=O)N[C@@H](C(=O)O)c4ccccc4)C(C)C)c(C)c3cc2c1C	gsp antag 50µM (no result: gsp agonist)
COc1ccc(CN2CCN(C(=O)c3ccccc3C(=O)c3ccccc3)CC2)cc1F	none (no result: MBNL1 CUG block, ASM inhibitor, gsp antag, Chronic BCR inh)
CCc1ccc(C2C(C#N)=C(N)SC(N)=C2C#N)cc1	gsp agonist 40µM
O=C(Nc1ccc(F)cc1)c1nc(S(=O)(=O)Cc2ccccc2)ncc1Cl	gsp antag 40µM, Chronic BCR inh inconclusive
CSc1nc(N)nc(SCC(=O)Nc2ccc(Cl)cc2)c1C#N	gsp antag inconclusive
Cc1ccc(-c2nc(NCCN(C)C)c3ccccc3n2)cc1	Chronic BCR inh inconclusive
CCn1c(C)nc2cc(S(=O)(=O)N3CCCCC3)ccc21	none
C/C(NCCc1ccc(O)cc1)=C1/CCOC1=O	none (no result: MBNL1 CUG block, ASM inhibitor, gsp antag, Chronic BCR inh)
Cn1c(SCC(=O)NCc2ccc3c(c2)OCO3)nnc1-c1cc2ccccc2cc1O	gsp antag 40µM, gsp agonist inconclusive
O=C(NCc1ccncc1)c1ccc(Cl)c(S(=O)(=O)N2CCCCC2)c1	none
COc1cccc(-c2cc3c(=O)n(-c4ccccc4)c(=S)[nH]c3s2)c1	Chronic BCR inh inconclusive, gsp agonist 11µM
N#CC1=C(N)SC(N)=C(C#N)C1c1ccc(C(F)(F)F)cc1	MBNL1 CUG block inconclusive (no result: ASM inhibitor, gsp antag, gsp agonist)
COc1ccccc1NC(=O)C1CCCN(S(=O)(=O)c2ccccc2)C1 (stereo not given)	none
